Experimental findings from PubChem BioAssay (NCATS) are described below.

Unmarked numbers belong to inactive results. Results filed as inconclusive are left out. Activity calls are given as the source filed them. Unless noted, the call rests on the fitted dose curve; in most records, active means well fitted curve in the direction sought with a large enough effect; inconclusive means small, poorly fitted or top-dose-only effect, or another doubt; inactive means no such curve, though single readings can be large; an effect the other way counts as inactive or inconclusive.

Experiment [1] deals with Calcium and integrin-binding protein 1 (Homo sapiens) (UniProt Q99828). The experiment in a line: Primary qHTS for Identification of Calcium Integrin Binding Protein 1 (CIB1) Competitor (AID 1508620).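 Further: GST tagged CIB1 binding a fluorescein labelled alphaIIb integrin peptide tracer; top concentration of the series differs between compounds; on the % scale 0 is the no-effect control and ±100 the full control effect.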 The method, boiled down:
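Fluorescence polarization competition: CIB1-GST (1 uM final) preincubated with compound 15 min at room temperature, then FITC-labeled alphaIIb peptide (100 nM final) added for another 15 min. Polarization read at Ex 480/Em 540.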

In experiment [2] the target is N-terminal Xaa-Pro-Lys N-methyltransferase 1 (Homo sapiens) (UniProt Q9BV86). The experiment in a line: Confirmatory qHTS for Inhibitors of N-terminal methyltransferase 1 (NTMT1): MTaseGlo Assay (AID 1645874). Further: nearly all actives have a fitted effect of over 65% in size. Further: potency means the concentration at half of the fitted maximal effect.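 On activity change, negative = inhibition: luminescence from SAH made as NTMT1 methylates SPKRIA peptide using SAM; 0% = DMSO control and -100% = no-enzyme control.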 The method, boiled down: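 Room-temperature NTMT1 reaction, 30 min, with 100 uM SAM and 1 uM SPKRIA substrate; enzyme 125 nM. Read-out: MTase-Glo luminescence, normalized to no-enzyme and DMSO controls.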

Experiment [3] addresses Rap guanine nucleotide exchange factor 3 (Homo sapiens) (UniProt O95398). The experiment in a line: Confirmatory qHTS for antagonist of cAMP-regulated guanine nucleotide exchange factor 3 (EPAC1) (AID 1645880). Further: potency means the concentration at half of the fitted maximal effect; nearly all actives have a fitted effect of over 55% in size. The method, boiled down:
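Released BODIPY-GDP fluoresces less than Rap1-bound BODIPY-GDP; the signal is followed at 480/540 nm at 5-min intervals over 30 min, after 5 min at room temperature. Reactions contain 100 nM EPAC1, 250 nM RAP1B-BODIPY-GDP and 50 uM GDP; results are normalized to ATA and DMSO.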

Experiment [4] has the same target. The experiment in a line: Confirmatory qHTS for agonist of cAMP-regulated guanine nucleotide exchange factor 3 (EPAC1) (AID 1645881).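 Further: EPAC1 catalysed release of BODIPY-GDP from Rap1B seen as fluorescence loss; 100% = effect of cAMP agonist control; nearly all actives have a fitted effect of over 75% in size.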
For experiment [5] the target is unchanged. As to the kind of experiment: Counterscreen qHTS for antagonist of cAMP-regulated guanine nucleotide exchange factor 3 (EPAC1) (AID 1645888). Further: % of control where 0% means no effect. The method, boiled down:
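Measured: fluorescence of BODIPY-GDP bound to Rap1B, which falls as exchange proceeds. Conditions include 50 uM competing GDP, 5 and 30 min reads, and a later cAMP challenge for antagonist detection.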

For experiment [6], the target named is Lysosomal acid glucosylceramidase (Homo sapiens) (UniProt P04062). The experiment in a line: Glucocerebrosidase-p2 (AID 348; in the data active means potency below about 10 µM; further: potency means the concentration at half of the fitted maximal effect). The note with it: purified GBA, blue fluorogenic substrate, 40 min. The method in brief:
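Normal human glucocerebrosidase (0.2 nM) with blue fluorogenic substrate (80 uM final) in citrate/phosphate pH 5.9 with 10mM sodium taurocholate, 0.01% tween-20; 40 min RT, NaOH/glycine stop; fluorescence Ex 365/Em 440; AC50 from a titration from 0.6 nM upwards.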

The nature of experiment [7]: AP1 Signaling Pathway (AID 357; active means well fitted curve in either direction with a large enough effect, not every such curve was filed as active;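 further: ME-180 reporter cells stimulated with EGF at its EC50 level; on the % scale 0 is the no-effect control and ±100 the full control effect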). The note with it: ME-180 AP-1-bla reporter, EGF-induced, beta-lactamase ratio, 5 h; at 7.69 µM (top of the series) unless noted. The method, boiled down:
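Cells are seeded overnight, exposed to compound titrations and an EC50 level of EGF for 5 hours at 37 °C, then loaded with CCF4 dye for 2.5 hours. Beta-lactamase activity under the AP-1 element is read as a blue/green ratio.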

Experiment [8] has as its target Cytochrome P450 1A2 (Homo sapiens) (UniProt P05177). As to the kind of experiment: p450-cyp1a2 (AID 410; calls by dose curve; further: potency means the concentration at half of the fitted maximal effect). The method in brief:
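O-Demethylation of luciferin 6' methyl ether by human CYP1A2 is monitored as luciferase luminescence. Substrate sits at Km (100uM); enzyme is 20nM. Values are scaled to 57 uM furafylline as maximal inhibition.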

Experiment [9] is described as follows: NFAT Signaling Pathway (AID 444; active means well fitted curve in either direction with a large enough effect, not every such curve was filed as active;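 further: carbachol stimulus at about its EC50 of 1 µM final; on the % scale 0 is the no-effect control and ±100 the full control effect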). Conditions: Jurkat NFAT-bla M1, carbachol, beta-lactamase ratio, 5 h; at 7.69 µM (top of the series) unless noted. The method, boiled down: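 Jurkat cells carrying an NFAT-driven β-lactamase reporter and co-transfected muscarinic M1 receptor were treated with compound plus carbachol (1 uM final, an EC50 level) for 5 h at 37 °C. CCF4 loading followed for 1 h at RT; 460/530 nm ratio gave %activity.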

Experiment [10] can be described thus: Stat Signaling Pathway (AID 446; active means well fitted curve in either direction with a large enough effect, not every such curve was filed as active;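 further: ME-180 cervical cancer cells given 40 pM IL-6 alongside compound; SIE-controlled beta-lactamase reporter measured as 460/530 nm FRET emission ratio; on the % scale 0 is the no-effect control and ±100 the full control effect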). Conditions: ME-180 (cervical carcinoma) SIE beta-lactamase reporter, IL-6 stimulated, 5 h; at 7.69 µM (top of the series) unless noted. The method, boiled down: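 Overnight-plated ME-180 cells bearing a STAT Inducible Element beta-lactamase reporter; 5 h co-exposure to compound and 40 pM IL-6; values normalized to 300 pM IL-6 and 125 nM JAK inhibitor controls.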

Experiment [11] has as its target Glucocorticoid receptor (Homo sapiens) (UniProt P04150). As to the kind of experiment: GR-GFP Redistribution (AID 450;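 active means compounds whose dose series gives a full or clear partial fitted curve of increased nuclear translocation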; further: potency means the concentration at half of the fitted maximal effect). Conditions: U2OS GR-GFP nuclear translocation, laser cytometry, 2 h.
Experiment [12] has the same target. As to the kind of experiment: GR-EFC Redistribution (AID 451; calls by dose curve; further: potency means the concentration at half of the fitted maximal effect). The note with it: CHO-K1 GR-EFC translocation, beta-gal luminescence, 2 h. The method, boiled down:
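CHO-K1 cells stably expressing nuclear-localized β-gal enzyme acceptor and GR fused C-terminally to the enzyme donor fragment; ligand-driven nuclear translocation restores β-gal by complementation. Compounds titrated up to 46 uM final, 2 h at 37 °C; luminescence read.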

Experiment [13] deals with Mitogen-activated protein kinase 10 (Mus musculus) (UniProt Q61831). The experiment in a line: JNK3 AlphaScreen Assay (AID 530; active means well fitted curve in either direction with a large enough effect, not every such curve was filed as active). The method, boiled down: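 Phosphorylation of biotinylated GST-cJun(1-79) at Ser73 is measured by AlphaScreen proximity luminescence. Enzyme is JNK3 in HepG2 lysates activated with interleukin-1beta and tumor necrosis factor alpha; ATP is 10 uM final.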

Experiment [14] deals with Cytochrome P450 3A4 (Homo sapiens) (UniProt P08684). As to the kind of experiment: qHTS Assay for Inhibitors and Substrates of Cytochrome P450 3A4 (AID 884). Further: potency means the concentration at half of the fitted maximal effect; nearly all actives have a fitted effect of over 50% in size. The method in brief: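 Luminescent readout of luciferin produced by CYP3A4 (20 nM) dealkylation of Luciferin-PPXE, 25 uM (its KM). NADPH-driven reaction ran 60 min at RT after 10 min compound preincubation; data scaled to 57 uM ketoconazole as 100% inhibition.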

Experiment [15] shares this target. As to the kind of experiment: qHTS Assay for Activators of Cytochrome P450 3A4 (AID 885). Further: nearly all actives have a fitted effect of over 65% in size. The method in brief: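 Using 20nM recombinant human CYP3A4 in potassium phosphate (200mM), substrate Luciferin-PPXE at 25uM, luminescent luciferin detection followed a 60-min RT NADPH reaction; data scaled to 57 uM ketoconazole.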
The target in experiment [16] is Cytochrome P450 2D6 (Homo sapiens) (UniProt P10635). As to the kind of experiment: qHTS Assay for Inhibitors and Substrates of Cytochrome P450 2D6 (AID 891). Further: potency means the concentration at half of the fitted maximal effect; nearly all actives have a fitted effect of over 60% in size. The method, boiled down: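 Luminescent read-out of luciferin formed by 5 nM human CYP2D6 demethylating 30 uM Luciferin-ME EGE (Km level) over 60 min at room temperature after NADPH regeneration addition. Data normalized to full inhibition by 1.43 uM quinidine.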

Experiment [17] deals with Dual specificity protein kinase CLK4 (Homo sapiens) (UniProt Q9HAZ1). As to the kind of experiment: qHTS Assay for Inhibitors of CDC-like Kinase 4 (Kinase-Glo Assay) (AID 1770). Further: potency means the concentration at half of the fitted maximal effect; nearly all actives have a fitted effect of over 65% in size. The method in brief: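 Recombinant human Clk4 (25 nM) phosphorylated RS repeat peptide (100 uM) with 1 uM ATP in Tris pH 7.5/MgCl2/EGTA/DTT/Triton buffer for 4.5 h at room temperature. Residual ATP was quantified by Kinase-Glo luciferase luminescence.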

Experiment [18] has the same target. As to the kind of experiment: qHTS Assay for Inhibitors of CDC-like Kinase 4 (ADP-Glo Assay) (AID 1771). Further: potency means the concentration at half of the fitted maximal effect; nearly all actives have a fitted effect of over 70% in size. The method in brief: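 Compounds are pin-transferred onto substrate mix (100 uM RS peptide, 1 uM ATP), then 25 nM Clk4 is added. After 1 hr at room temperature, ADP-Glo reagent runs 45 min, detection reagent 30 min, then luminescence is read.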
The target is the same in experiment [19]. As to the kind of experiment: qHTS Assay for Inhibitors of CDC-like Kinase 4 (ADP-FP Assay) (AID 1795). Further: potency means the concentration at half of the fitted maximal effect; nearly all actives have a fitted effect of over 60% in size. The method in brief: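 Recombinant human Clk4 (6.25 nM) phosphorylated RS repeat peptide (100 uM) with 1 uM ATP in Tris pH 7.5/MgCl2/EGTA/DTT/Triton buffer for one hour. ADP was quantified by Transcreener competitive fluorescence polarization against an ADP calibration curve.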

In experiment [20] the target is Ubiquitin carboxyl-terminal hydrolase 1 (Homo sapiens) (UniProt O94782). The experiment in a line: Inhibitors of USP1/UAF1: Pilot qHTS (AID 504865).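 Further: rhodamine fluorescence freed from ubiquitin-rhodamine substrate followed over time; top concentration of the series differs between compounds; on the % scale 0 is the no-effect control and ±100 the full control effect; nearly all actives have a fitted effect of over 35% in size.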 The method, boiled down:
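USP1/UAF1 complex (1nM) preincubated with compound 15 min at room temperature, then Ub-Rho substrate (150nM final) added. Fluorescence read kinetically at 480/540 nm, 6 reads every 60 seconds. Buffer: 50mM HEPES pH 7.8, 0.5mM EDTA, 0.1 mg/ml BSA, 1mM TCEP, 0.01% Tween-20.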

Experiment [21] in a line: Primary qHTS for small molecule stabilizers of the endoplasmic reticulum resident proteome: Secreted ER Calcium Modulated Protein (SERCaMP) assay (AID 1508630). Further: on the % scale 0 is the no-effect control and ±100 the full control effect. The method, boiled down:
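The SH-SY5Y reporter protocol was run at 3 concentrations up to 38.3 uM (primary) or 11 concentrations (follow-up): 16 h compound, 100 nM thapsigargin for 4 h, then extracellular luciferase luminescence.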

The nature of experiment [22]: Primary qHTS for inhibitors of nuclear receptor binding SET domain protein 2 (NSD2) in an isogenic RCH-ACV NSD2 p.E1099K mutant (9B) (AID 1645876). Further: on the % scale 0 is the no-effect control and ±100 the full control effect; nearly all actives have a fitted effect of over 70% in size.
The target of experiment [23] is Glutathione peroxidase 1 (Homo sapiens) (UniProt P07203). As to the kind of experiment: Primary qHTS Assay for Inhibitors of Recombinant Selenoprotein Glutathione Peroxidase 1 (GPX1) (AID 1845191). Further: on the % scale 0 is the no-effect control and ±100 the full control effect; nearly all actives have a fitted effect of over 65% in size. The method in brief: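 GPX1 10 nM, GR 100 nM, GSH 1 mM, NADPH 0.5 mM, CHP 0.5 mM (final). 30-min cpd preincubation, RT. Ex340/Em450 read t=0, t=15 min.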
Sequence of Glutathione peroxidase 1 (Homo sapiens) (P07203 whole entry, looked up): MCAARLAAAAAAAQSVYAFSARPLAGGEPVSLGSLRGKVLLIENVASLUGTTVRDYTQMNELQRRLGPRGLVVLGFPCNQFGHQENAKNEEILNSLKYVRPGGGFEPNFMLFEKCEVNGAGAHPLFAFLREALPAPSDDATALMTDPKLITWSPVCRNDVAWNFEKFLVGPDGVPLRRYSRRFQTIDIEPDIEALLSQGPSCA

Sequence of N-terminal Xaa-Pro-Lys N-methyltransferase 1 (Homo sapiens) (Q9BV86 whole entry, looked up): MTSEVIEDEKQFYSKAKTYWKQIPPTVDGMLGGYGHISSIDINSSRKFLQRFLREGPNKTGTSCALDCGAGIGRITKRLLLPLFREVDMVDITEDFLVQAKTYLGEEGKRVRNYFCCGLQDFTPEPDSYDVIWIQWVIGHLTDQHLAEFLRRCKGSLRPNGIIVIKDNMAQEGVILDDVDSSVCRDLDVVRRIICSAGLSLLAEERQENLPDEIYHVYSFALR
Sequence of Dual specificity protein kinase CLK4 (Homo sapiens) (Q9HAZ1 whole entry, looked up): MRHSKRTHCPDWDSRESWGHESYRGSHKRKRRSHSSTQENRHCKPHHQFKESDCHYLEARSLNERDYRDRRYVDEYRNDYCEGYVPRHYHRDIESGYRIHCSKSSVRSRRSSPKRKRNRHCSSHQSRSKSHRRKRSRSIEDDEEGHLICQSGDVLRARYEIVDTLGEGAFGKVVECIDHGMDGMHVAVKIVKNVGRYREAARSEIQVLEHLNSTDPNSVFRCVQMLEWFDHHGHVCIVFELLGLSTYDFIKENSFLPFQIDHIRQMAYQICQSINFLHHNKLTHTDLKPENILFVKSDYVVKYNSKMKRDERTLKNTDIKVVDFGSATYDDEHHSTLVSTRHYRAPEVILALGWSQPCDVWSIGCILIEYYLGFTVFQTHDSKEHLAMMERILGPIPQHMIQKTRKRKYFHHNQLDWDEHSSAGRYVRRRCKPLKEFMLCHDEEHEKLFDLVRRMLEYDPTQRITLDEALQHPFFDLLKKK
Sequence of Rap guanine nucleotide exchange factor 3 (Homo sapiens) (O95398 whole entry, looked up): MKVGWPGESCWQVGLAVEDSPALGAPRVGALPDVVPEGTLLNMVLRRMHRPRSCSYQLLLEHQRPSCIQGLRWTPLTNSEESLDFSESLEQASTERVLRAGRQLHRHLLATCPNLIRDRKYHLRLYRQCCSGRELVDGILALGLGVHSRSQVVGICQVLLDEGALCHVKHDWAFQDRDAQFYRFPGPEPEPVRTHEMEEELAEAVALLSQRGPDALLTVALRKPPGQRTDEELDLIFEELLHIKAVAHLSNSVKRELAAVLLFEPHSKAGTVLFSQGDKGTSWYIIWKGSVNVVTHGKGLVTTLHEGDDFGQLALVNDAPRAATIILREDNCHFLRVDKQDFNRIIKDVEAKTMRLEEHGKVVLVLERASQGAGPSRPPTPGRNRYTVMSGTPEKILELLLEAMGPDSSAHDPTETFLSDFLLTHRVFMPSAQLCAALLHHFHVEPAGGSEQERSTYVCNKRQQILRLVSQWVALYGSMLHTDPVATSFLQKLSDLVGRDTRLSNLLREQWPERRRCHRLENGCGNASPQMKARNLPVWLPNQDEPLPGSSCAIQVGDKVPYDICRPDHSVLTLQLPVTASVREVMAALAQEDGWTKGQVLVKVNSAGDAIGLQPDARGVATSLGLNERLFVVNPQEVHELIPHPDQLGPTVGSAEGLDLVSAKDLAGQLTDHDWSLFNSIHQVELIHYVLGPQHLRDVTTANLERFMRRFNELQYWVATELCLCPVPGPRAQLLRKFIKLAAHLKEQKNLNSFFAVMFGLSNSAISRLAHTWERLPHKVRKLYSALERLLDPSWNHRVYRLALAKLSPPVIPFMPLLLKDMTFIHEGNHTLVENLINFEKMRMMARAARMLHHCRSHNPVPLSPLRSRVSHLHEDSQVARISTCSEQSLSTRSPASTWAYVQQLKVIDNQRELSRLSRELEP
Sequence of Calcium and integrin-binding protein 1 (Homo sapiens) (Q99828 whole entry, looked up): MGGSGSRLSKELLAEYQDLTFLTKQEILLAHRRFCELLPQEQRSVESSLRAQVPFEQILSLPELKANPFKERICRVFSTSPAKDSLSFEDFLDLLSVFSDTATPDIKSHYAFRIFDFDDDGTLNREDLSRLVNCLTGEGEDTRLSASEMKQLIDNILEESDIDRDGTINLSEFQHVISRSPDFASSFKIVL
Sequence of Cytochrome P450 3A4 (Homo sapiens) (P08684 whole entry, looked up): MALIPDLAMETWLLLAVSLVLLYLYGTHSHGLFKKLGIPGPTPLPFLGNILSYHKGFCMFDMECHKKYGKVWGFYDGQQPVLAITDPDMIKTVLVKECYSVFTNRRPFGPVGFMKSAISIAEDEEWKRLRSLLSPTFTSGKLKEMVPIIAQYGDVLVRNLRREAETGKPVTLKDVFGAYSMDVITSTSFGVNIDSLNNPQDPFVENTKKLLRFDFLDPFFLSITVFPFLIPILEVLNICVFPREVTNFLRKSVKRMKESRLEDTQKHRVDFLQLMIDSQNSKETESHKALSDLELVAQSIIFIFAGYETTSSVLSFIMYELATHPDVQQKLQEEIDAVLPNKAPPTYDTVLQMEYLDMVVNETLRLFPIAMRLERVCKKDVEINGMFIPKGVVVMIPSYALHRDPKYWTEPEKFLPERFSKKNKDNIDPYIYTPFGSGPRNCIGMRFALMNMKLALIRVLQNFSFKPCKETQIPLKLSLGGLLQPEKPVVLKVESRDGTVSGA
Sequence of Glucocorticoid receptor (Homo sapiens) (P04150 whole entry, looked up): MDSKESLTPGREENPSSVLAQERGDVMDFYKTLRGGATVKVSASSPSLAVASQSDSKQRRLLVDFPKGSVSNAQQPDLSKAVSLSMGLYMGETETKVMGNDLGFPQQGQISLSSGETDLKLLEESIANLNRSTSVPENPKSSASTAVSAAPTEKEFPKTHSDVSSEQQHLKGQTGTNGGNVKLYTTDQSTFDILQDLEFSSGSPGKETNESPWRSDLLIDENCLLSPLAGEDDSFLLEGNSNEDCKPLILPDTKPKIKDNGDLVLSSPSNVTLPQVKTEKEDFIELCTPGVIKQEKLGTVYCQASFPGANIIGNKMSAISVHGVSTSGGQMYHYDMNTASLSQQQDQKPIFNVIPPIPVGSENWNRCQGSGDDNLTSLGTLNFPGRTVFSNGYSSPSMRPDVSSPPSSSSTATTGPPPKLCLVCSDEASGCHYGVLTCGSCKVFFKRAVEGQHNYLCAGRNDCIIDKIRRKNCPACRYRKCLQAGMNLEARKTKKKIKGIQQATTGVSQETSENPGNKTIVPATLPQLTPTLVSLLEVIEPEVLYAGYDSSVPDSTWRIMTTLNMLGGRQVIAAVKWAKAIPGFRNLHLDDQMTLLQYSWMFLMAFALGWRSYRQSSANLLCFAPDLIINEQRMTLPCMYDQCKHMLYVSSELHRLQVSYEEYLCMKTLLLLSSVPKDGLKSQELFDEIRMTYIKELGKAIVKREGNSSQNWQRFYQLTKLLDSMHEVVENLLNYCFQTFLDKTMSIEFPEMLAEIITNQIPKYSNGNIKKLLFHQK
Sequence of Ubiquitin carboxyl-terminal hydrolase 1 (Homo sapiens) (O94782 whole entry, looked up): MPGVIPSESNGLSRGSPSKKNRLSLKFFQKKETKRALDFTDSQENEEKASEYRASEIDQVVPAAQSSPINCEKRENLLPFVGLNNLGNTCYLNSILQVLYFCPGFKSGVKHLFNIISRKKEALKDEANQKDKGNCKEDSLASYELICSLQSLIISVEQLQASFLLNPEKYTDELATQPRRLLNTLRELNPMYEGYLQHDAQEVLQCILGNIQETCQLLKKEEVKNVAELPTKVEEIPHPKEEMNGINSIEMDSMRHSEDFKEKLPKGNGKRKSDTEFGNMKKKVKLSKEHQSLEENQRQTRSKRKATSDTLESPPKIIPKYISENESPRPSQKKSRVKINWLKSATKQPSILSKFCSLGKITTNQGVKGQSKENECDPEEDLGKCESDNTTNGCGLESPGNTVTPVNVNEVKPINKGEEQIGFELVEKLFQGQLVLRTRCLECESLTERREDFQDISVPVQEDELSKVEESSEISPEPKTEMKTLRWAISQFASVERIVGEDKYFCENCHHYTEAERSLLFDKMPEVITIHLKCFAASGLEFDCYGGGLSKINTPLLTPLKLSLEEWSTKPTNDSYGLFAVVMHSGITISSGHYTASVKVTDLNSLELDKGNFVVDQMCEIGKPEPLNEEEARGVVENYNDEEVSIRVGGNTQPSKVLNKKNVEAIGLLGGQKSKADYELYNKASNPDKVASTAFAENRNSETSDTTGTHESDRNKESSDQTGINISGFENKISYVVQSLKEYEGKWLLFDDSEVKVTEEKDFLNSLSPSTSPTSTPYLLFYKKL
Sequence of Cytochrome P450 1A2 (Homo sapiens) (P05177 whole entry, looked up): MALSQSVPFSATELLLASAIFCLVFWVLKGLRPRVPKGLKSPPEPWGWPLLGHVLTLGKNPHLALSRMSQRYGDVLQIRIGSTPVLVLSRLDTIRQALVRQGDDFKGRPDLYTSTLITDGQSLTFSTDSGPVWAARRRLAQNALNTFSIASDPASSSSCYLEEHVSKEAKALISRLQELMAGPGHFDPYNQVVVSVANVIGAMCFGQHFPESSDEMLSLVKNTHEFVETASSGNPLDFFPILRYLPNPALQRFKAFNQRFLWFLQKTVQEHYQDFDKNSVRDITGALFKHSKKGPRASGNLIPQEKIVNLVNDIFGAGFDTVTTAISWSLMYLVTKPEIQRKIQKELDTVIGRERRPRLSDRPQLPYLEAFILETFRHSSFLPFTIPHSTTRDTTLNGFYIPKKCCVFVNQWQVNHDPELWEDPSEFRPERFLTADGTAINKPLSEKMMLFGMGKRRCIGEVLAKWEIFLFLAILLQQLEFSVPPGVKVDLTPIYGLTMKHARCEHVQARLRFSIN

On to `c1cncc(-c2ccc3ncnc(NCc4cccs4)c3c2)c1`, for which, in experiment [1], the Potency entry is “inactive”. In addition, the Potency in experiment [2] is 39.8 µM (active).
As to `CC(=O)c1ccc(N2CCN(S(=O)(=O)c3ccc4c(c3)C(Cl)(Cl)C(=O)N4)CC2)cc1`, the Potency result in experiment [1] is “inactive”. For the same compound, the Potency in experiment [3] was 26.9 µM (active). Moreover, the outcome in experiment [4] and in experiment [5] was inactive.
Take `NC(=O)C1CCN(c2nc(-c3ccccc3Cl)cs2)CC1`: the Potency entry in experiment [1] and in experiment [2] was “inactive” each time.
As for `CN(C)C(=O)c1ccc(-c2cc[nH]c(=O)c2N)cc1`, the Potency entry in [1] and in experiment [2] was “inactive” throughout.
For the compound `Fc1cc(Nc2nc(-c3ccncc3)nc3ccccc23)ccc1-c1ccc2[nH]ncc2c1`, the Potency result in [1] and in experiment [2] was “inactive” each time.
In the case of `COc1cc(Nc2nc(-c3ccncc3)nc3ccccc23)ccc1N1CCN(C)CC1`, the Potency result in experiment [1] is “inactive”. Further, the Potency in [2] was 17 µM (active).
As to `Clc1ccccc1-c1ccc2ncnc(NCc3cccnc3)c2c1`, the Potency in [6] is over 11.4 µM; in [8], 0.158 µM (active); in experiment [11], over 46 µM; in experiment [12], over 46 µM; in experiment [14], 2 µM (active); in [16], 6.31 µM (active). Besides, the Potency in experiment [17] was 10 µM (active); in experiment [18] it was 11.2 µM (active); in [19], 10 µM (active). Moreover, the activity change, negative = inhibition in experiment [7] is 2.12%; in experiment [9], 13.8%. In experiment [10], the activity, negative = inhibition was -5.2%. Also, the outcome in experiment [13] was inactive. For the same compound, the Potency entry in [15], in experiment [20], in experiment [1] and in [21] was “inactive” in each case.
Take `O=C1CCc2cc(S(=O)(=O)Nc3cccc(Cl)c3)ccc2N1`: the Potency result in experiment [1], in experiment [22] and in experiment [23] was “inactive” each time.
Turning to `CC(C)(C)c1ccc(-c2csc(N3CCC(C(N)=O)CC3)n2)cc1`, the Potency result in [1] and in experiment [2] was “inactive” in each case.
For the compound `O=C(NCCc1ccccc1)C1CCN(c2nc(-c3ccc(Br)cc3)cs2)CC1`, the Potency entry in experiment [1] and in experiment [2] was “inactive” in each case.
